Measurements taken from the supplement of paper PMC6555819.

Each sequence was assayed on LXRb:RXRa (NR concentration 270 nM, RXRa partner concentration 90 nM) (assay: PBM binding z-score (relative to random genomic background probes); higher = stronger binding; sequences stand for … in GC…GCGATTGACAGCGTAGAATGAAGG).
Experimental: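 Protein-binding microarray (Agilent 4x180K custom design, double-stranded 60-nt probes: 5' GC cap, 34-nt variable region, 24-nt constant primer region; full probe sequence given). Purified or IVT nuclear receptor:RXRα heterodimers (3:1 NR:RXRα, mostly 270:90 nM) or homodimers were incubated for 1 h in PBS with 2% milk and no ligand, then detected with Alexa488 antibodies. Fluorescence from o1-orientation probes (~5 replicates averaged) was converted to z-scores against 500 random hg19 background probes. Variable regions are seed direct-repeat (DR0–DR5) sites, all their single-nucleotide variants and half-site ablations.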
AATACAAGGTCATCGTAGGCCAGAGTACGCACAG showed a PBM binding z-score of 5.13.
In the case of AATACAGGGTGACTAGGCCAGAGTAGGTACGAAT, the PBM binding z-score is reported as 0.204.
With ATCGAAAGGTCGAAGGTGAGCATACCCACCCGAA the PBM binding z-score was 2.79.
AATACAGGGTCATCTTAGGCCAGAGTACGCACAG showed a PBM binding z-score of 5.12.
Sequence CCTACTCGGCCAAAAAGGTCATTGATGCCGATAA has a PBM binding z-score of 4.63.
CGTCAAAGTTCAAGGTCACGTAACAGAAAGCAGC gave a PBM binding z-score of 5.52.
CCTTACGGGTCAAGGTTATAGCCCGGGTGGTACG showed a PBM binding z-score of 2.84.
CGAACTAGGTCACCCAGGACAGTGAATACATTGA was tested, and the PBM binding z-score was 1.93.
With CCTAGTTGTTCAGGAGGTCACACACCGGATATGA the PBM binding z-score was 3.76.
Work on TATACAAGGTCAAAGGCCAGAGTACGAATGTCGA yielded a PBM binding z-score of 5.46.
CCAACTAGGTCAAAGGACAGTGAAAGGCGACGTA gave a PBM binding z-score of 1.91.
ATCGAAAGGTCGACCAGGTGAGTATACACCGTTT gave a PBM binding z-score of 3.1.
For CGAACTAGGTCATCCAGGTCAGTGAATACATTGA, the PBM binding z-score was 2.98.
AGTCAAAGTTTATCTAGGTAACGTAAGATATGCT showed a PBM binding z-score of 0.175.
Sequence TACCCTAGGTCATTGGGCCAGTATAGTACGCATC has a PBM binding z-score of 4.07.
In the case of TAGCCTAGGGCATTCAGGGGCCAGTATAGAAAGC, the PBM binding z-score is reported as -0.231.
TTGCCTAGGTCATTGGGCCAGTATAGTACGCATC showed a PBM binding z-score of 2.28.
Sequence CCTAGCAGGCCAATCTAGGTCACTCAAGGCTTGA has a PBM binding z-score of 1.24.
TCTGCTAGGTCATCGATGGTCAGCTAATCTGCTA was tested, and the PBM binding z-score was 1.73.
CCTTACGGGTCACGTGGTTATAGCACGACGAGCG showed a PBM binding z-score of 3.48.
TAGCCTAAGTCATGCGGGCCAGTATAGTGTCGGC was tested, and the PBM binding z-score was -0.501.
CCTACTGGGCCTAAGGTCATTGATTCCAATGCTC was tested, and the PBM binding z-score was 3.36.
Sequence ATCGAAAGGTCCAAGGTGAGTATACCCACCCGAA has a PBM binding z-score of 0.126.
Sequence TCTTGTAGGTCAATAGAGGTTAAGAAAGTGCGCT has a PBM binding z-score of 5.11.
Sequence ATTTGTAGGTTACATCCGGGTCATTCAGGCTATG has a PBM binding z-score of 3.54.
Sequence AGTCAAAGTGCATCTAGGTAACGTAAGATATGCT has a PBM binding z-score of 0.11.
For GCTGCTAGTTCAACTGATGGTCAGCTAAAGCTCG, the PBM binding z-score was 0.0556.
Work on CCTACTGGACCAAGGTCATTGATCAGTCAAAGCA yielded a PBM binding z-score of 3.46.
In the case of TCTCGGAGGAAACGAAAGGTCAGAGCTCGACATC, the PBM binding z-score is reported as 3.1.
AACGAAAGGTCGAAGGTGAGTATACCCACCCGAA gave a PBM binding z-score of 3.06.
Sequence TACCCTAGGTCATTCAGGGGCCAGTATAGAAAGC has a PBM binding z-score of 4.5.
In the case of GCTGCTAGGTCAACTGATGGTCATCTAAAGCTCG, the PBM binding z-score is reported as 2.18.
TCGCCTAGGTCATGGGCCAGTATACCACGCGAAC showed a PBM binding z-score of 2.29.
In the case of TAGCCTAGGTCACATCGGGCCAGTATACGCTATA, the PBM binding z-score is reported as 2.29.
For AATACAGGGTCATCGTACGCCAGAGTACGCACAG, the PBM binding z-score was 4.92.
Work on CCGAGAAGGTTACGAGGGGGCATTCAGTGCGAAT yielded a PBM binding z-score of 7.2.
CGTCCAAGGTCATAGAGGTCAGTGAATGCCGAGT was tested, and the PBM binding z-score was 5.69.
For CAAACTAGTTCAAGAGGTCAAAGTCCGCTTCCCG, the PBM binding z-score was 5.37.
CGTCCAAGGTCAATGCTAGATCAGTGAAAGCATT showed a PBM binding z-score of 3.56.
With GGAACGAGGTCAAGTTGATAGCAGAGTTTGATGG the PBM binding z-score was 5.3.
